Results as given in ChEMBL document CHEMBL3433997, “St. Jude Leishmania screening dataset” (2016).

molecular target: Glucose transporter (Leishmania mexicana) (UniProt O61059); test: ST_JUDE_LEISH: Cytotoxicity at 2uM final concentration against transgenic Leishmania Mexicana promastigotes LmGT2 that are glucose transport deficient and complemented with the L. Mexicana glucose transporter 2. Activity is measured by DNA content using SYBR green in vitro; type: functional

| SMILES | inhibition |
| --- | --- |
| N#Cc1cccc(NC(=O)Nc2ccc3c(c2)CN(Cc2c[nH]c4ncccc24)C3)c1 | 3.37% |
| CC(Nc1nncc(-c2cccc(F)c2)n1)c1ccc(F)cc1 (stereo not given) | 10.7% |
| O=C(Nc1ccc2nc3n(c(=O)c2c1)CCCCC3)C(=O)N1CCC(Cc2ccccc2)CC1 | -0.44% |
| CS(=O)(=O)NCCCNCc1cccc(-c2cccc(-c3nc4cc(F)ccc4[nH]3)c2)c1 | -0.27% |
| CCCCN1CC[C@@H](CCC(O)c2cc(OCCC)nc3ccc(OC)cc23)[C@@H](CC)C1 (stereo not given in full) | -1.52% |
| CC1CCN(c2nc(C(=O)NCCc3ccc(Cl)c(Cl)c3)c(C(C)C)s2)CC1 | 2.67% |
| Cc1ccc2cc(C3NC(=O)c4ccccc4N3)c(Cl)nc2c1 (stereo not given) | 14.9% |
| O=C(Nc1ccon1)c1cc(-c2cccnc2)nc2ccc(Cl)cc12 | 3.02% |
| COc1ccc(CNCc2ccccc2)cc1-c1ccc(OC)c(S(=O)(=O)NCCN2CCCC2)c1 | 3.45% |
| COc1c(CNCCCCCCNCc2c(OC)c(OC)c3ccccc3c2OC)c(OC)c2ccccc2c1OC | 56.7% |
| CC(C)(C)c1ccc(CN2CCCCC(NC(=O)c3cc(-c4ccccc4F)cs3)C2)cc1 (stereo not given) | 0% |
| COc1ccc(N2CCN(c3nc(N)c4cc(OC)c(OC)cc4n3)CC2C)cc1 (stereo not given) | -0.49% |
| CCN(CCNC(=O)Nc1cc(C(F)(F)F)cc(C(F)(F)F)c1)c1cccc(C)c1 | 5.45% |
| N=C(N)NN=Cc1c2ccccc2c(Cl)c2c(Cl)cccc12 | 10.2% |
| CN(C)Cc1ccc(-c2cccc(NC(=O)c3cccc(Cl)c3)c2)cc1 | 1.39% |
| COc1ccc2nccc([C@@H](O)CN3CCC(NC(=O)/C=C/c4ccc5ccccc5n4)CC3)c2c1 | 7.42% |
| O=C(Nc1ccc(-c2nc3ccccc3[nH]2)cc1)C1CCCN(CC2CC2)C1 (stereo not given) | 4.89% |
| N=c1n(CCN2CCCCC2)c2ccccc2n1CC(=O)c1cccc([N+](=O)[O-])c1 | 0.59% |
| Cc1ccc(OCCCCON2C(=N)N=C(N)NC2(C)C)cc1C | 0.54% |
| CCc1c(C(=O)NC2CCC(N3CCC(c4ccccc4C)CC3)CC2)[nH]c2ccc(Br)cc12 (stereo not given) | 3.97% |

| SMILES | inhibition |
| --- | --- |
| CCN(CC)CCNC(=O)c1ccc(NC(=O)c2cc(-c3ccncc3)nc3ccccc23)cc1 | -1.61% |
| N#CC(c1ccc(F)cc1)c1ccc2c(C(F)(F)F)cc(C(F)(F)F)nc2n1 (stereo not given) | 1.81% |
| CCOC(=O)c1ccc(NC(=O)Nc2cccc(-c3ccc(-c4nc5cccc(C)c5[nH]4)s3)c2)cc1 | 2.18% |
| FC(F)(F)c1ccc2[nH]c(-c3cccc(-c4cccc(CNCc5cnn(-c6ccccc6)n5)c4)c3)nc2c1 | 3.27% |
| COc1ccc(NC(=O)/C=C/c2cc(F)cc(C(F)(F)F)c2)cc1OCCN(C(C)C)C(C)C | 6.4% |
| Fc1ccc2[nH]c(-c3cccc(-c4ccc(CNCc5cnn(-c6ccccc6)n5)cc4)c3)nc2c1 | 0.03% |
| CCCC(=O)Nc1ccc(OCCCCN(CC(C)(C)C)c2ccc(C#N)c(C(F)(F)F)c2)cc1 | 0.8% |
| Cc1ccc(S(=O)(=O)N2CCCN(C(=O)c3cc(-c4ccccc4)[nH]n3)CC2)cc1 | 0.04% |
| Cc1cccc2nc(-c3cccc(-c4cccc(NC(=O)CNc5ccc(C(N)=O)cc5)c4)c3)[nH]c12 | 3.03% |
| COc1cc2nc(N3CCC(CNC(=O)c4ccc(-c5ccc(C(=O)N(C)C)cc5OCCO)cc4)CC3)nc(N)c2cc1OC | 1.27% |
| CCOc1ccc2nc(NC(=O)c3csnn3)sc2c1 | -1.06% |
| Fc1cccc(Cl)c1-c1nc(NCCC(c2ccccc2)c2ccccc2)no1 | 1.11% |
| O=C(/C=C/c1ccc(-c2nc3ccc(Cl)cc3[nH]2)cc1)NCc1cccc(F)c1 | 4.07% |
| CC(C)c1sc(-c2ccc(C(C)(C)C)cc2)nc1C(=O)NCCCN1CCCC1=O | 1.9% |
| COc1ccc(-c2cnc3ccc(NC4CCC(O)CC4)nn23)cn1 (stereo not given) | 0.93% |
| Cc1cccc2nc(-c3cccc(-c4cccc(NC(=O)c5ccoc5)c4)c3)[nH]c12 | 0.26% |
| COc1ccc2nc(C)cc(N/N=C/C=C/c3ccccc3)c2c1 | 3.79% |
| COc1cc(C(=O)Nc2ccc3nc(N4CCN(C)CC4)cc(C)c3c2)cc(OC)c1OC | -0.52% |
| Cc1c(F)cc(C(=O)NC2CC2)cc1-c1ccc2c(cnn2S(=O)(=O)c2cccs2)c1 | 0.02% |
| COc1cc2nc(NCCc3ccccc3)nc(NCc3nccs3)c2cc1OC | 0.04% |
